Assay outcomes from PubChem BioAssay.
hcDAF12 agonist – activators of H. contortus DAF-12 nuclear receptor | activation, % at 6.8 µM | 370,000 compounds, 1.4% hits | HEK293 hcDAF-12 lit1-tk-luc reporter, luminescence; 0% DMSO, 100% Δ7-dafachronic acid;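 active = activation above the mean of all tested compounds plus 3 SD, cut at about 5.5% in these data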;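 also: 100% = response to 3 µM Δ7-dafachronic acid high control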
AHR activator – activates the human aryl hydrocarbon receptor; activation, % at 5 µM; AHR-responsive luciferase reporter cells, luminescence; 320,000 compounds, 2.5% hits; AID 2796; in the data active = activation above about 47%;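 also: 0% = vehicle wells and 100% = reference agonist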
Target sequence (P35869 whole entry, looked up): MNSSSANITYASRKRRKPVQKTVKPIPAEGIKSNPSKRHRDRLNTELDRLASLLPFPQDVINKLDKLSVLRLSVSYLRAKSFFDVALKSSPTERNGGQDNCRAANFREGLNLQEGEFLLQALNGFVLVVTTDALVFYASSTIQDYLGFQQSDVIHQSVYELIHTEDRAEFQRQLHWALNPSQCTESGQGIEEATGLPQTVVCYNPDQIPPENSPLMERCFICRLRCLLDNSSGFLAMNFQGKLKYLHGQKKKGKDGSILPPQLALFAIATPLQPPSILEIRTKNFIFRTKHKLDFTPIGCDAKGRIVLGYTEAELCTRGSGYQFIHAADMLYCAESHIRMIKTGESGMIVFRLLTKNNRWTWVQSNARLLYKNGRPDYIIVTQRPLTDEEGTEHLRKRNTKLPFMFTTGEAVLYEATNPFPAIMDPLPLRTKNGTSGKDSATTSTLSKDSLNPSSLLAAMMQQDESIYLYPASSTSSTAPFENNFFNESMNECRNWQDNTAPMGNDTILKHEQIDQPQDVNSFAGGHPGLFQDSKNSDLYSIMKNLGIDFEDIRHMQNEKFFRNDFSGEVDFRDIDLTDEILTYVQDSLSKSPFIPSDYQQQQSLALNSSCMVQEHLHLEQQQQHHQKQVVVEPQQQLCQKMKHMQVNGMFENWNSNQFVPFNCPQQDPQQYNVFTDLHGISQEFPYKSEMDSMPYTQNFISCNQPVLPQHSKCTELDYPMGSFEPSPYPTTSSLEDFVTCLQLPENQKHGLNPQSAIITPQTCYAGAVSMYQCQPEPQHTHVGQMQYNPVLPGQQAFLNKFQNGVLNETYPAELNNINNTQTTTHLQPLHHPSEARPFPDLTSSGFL
hgDAF12 agonist – activates the H. glycines DAF-12 receptor ligand-binding domain. 370,000 compounds, 1.8% hits. activation, % at 6.8 µM. HEK293 GAL4-hgDAF12 UAS-luciferase reporter, agonist luminescence; normalized to butyrate control;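 active = activation above a cutoff set at the mean of all screened compounds plus 3 SD, cut at about 10% in these data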;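 also: 0% = DMSO wells and 100% = sodium butyrate wells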
ssDAF12 agonist – activates DAF-12 receptor from parasite S. stercoralis; HEK293 ssDAF-12/GRIP1 lit1-tk-luc reporter, luminescence; % of 3 µM dafachronic acid response; 370,000 compounds, 1% hits; activation, % at 6.8 µM;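 active = activation above the mean over all tested compounds plus 3 SD, cut at about 0.9% in these data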;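 also: 0% = DMSO-only wells and 100% = 3 µM delta7-dafachronic acid wells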
DAX1 inh-1 – DAX1 (NR0B1) inhibition, primary screen. HEK293T StAR-luciferase reporter, SF-1/DAX-1 repression relief. inhibition, % at 6.8 µM. 370,000 compounds, 1.1% hits;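 active = inhibition above the mean over all tested compounds plus 3 SD, cut at about 3.6% in these data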;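 also: 0% = DAX-1 cells with DMSO and 100% = cells lacking DAX-1 with DMSO; higher inhibition means more luminescence from relief of DAX-1 repression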
DAX1 inh-2 – inhibits human nuclear receptor DAX1. HEK293 Gal4-DAX1 luciferase reporter, luminescence. inhibition, % at 6.75 µM. 340,000 compounds, 0.99% hits. AID 504766;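 active = inhibition above the mean over all tested compounds plus 3 SD, cut at about 4.2% in these data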;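 also: 0% = DAX1-transfected cells with DMSO and 100% = empty-vector control cells with DMSO; inhibition shows as a rise in luminescence from relieved DAX1 repression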
Starred values were filed as active, the others as inactive; . = no result given. Most compounds without a hit are left out; they make up all but 5.7% or so of the library.

SMILES | hcDAF12 agonist | AHR activator | hgDAF12 agonist | ssDAF12 agonist | DAX1 inh-1 | DAX1 inh-2
Oc1oc(-c2ccccc2)nc1C=Nc1ccccc1 | 1.3 | 5.0 | 4.6 | -0.8 | 2.1 | 1.9
O=C(Nc1ccc(F)cc1)c1cc(-c2ccncc2)nc2c(Cl)cccc12 | 1.8 | 68.7* | 0.3 | -0.8 | 0.1 | -0.8
O=c1c(O)c(-c2ccccc2)oc2ccccc12 | -2.9 | . | 7.3 | -1.2 | 1.2 | 4.9*
O=S(=O)(N/N=C/c1cccnc1)c1ccc(Cl)c(Cl)c1 | 0.0 | 1.9 | 0.2 | -0.5 | 0.4 | 2.2
Cc1cccc(NC(=O)CSc2nnc(-c3ccncc3)n2C)c1 | -0.8 | -5.4 | 12.2* | -1.5 | 0.1 | 0.1
CCCS(=O)(=O)NC(=O)C1(C)CCCN(C(=O)c2ccccc2F)C1 (configuration not stated) | -0.2 | . | 2.0 | -1.2 | 0.6 | .
Cc1noc(C(=O)N2CCN(c3ccc(F)cc3)CC2)c1Cl | 2.4 | 47.7* | 0.6 | -1.3 | 0.2 | 1.4
CCC(C)(C)C1CCC(=NNC(=S)Nc2cccnc2)CC1 (configuration not stated) | 0.6 | 69.2* | 3.2 | -1.6 | 0.2 | 2.4
CCCCc1nnc(NC(=O)Cn2cnc3ccccc3c2=O)s1 | -0.1 | 0.4 | -2.5 | -2.1 | -0.7 | 0.3
C/C(=N\NC(=O)Cc1ccccc1)c1ccc(Br)s1 | -0.9 | 20.1 | 0.8 | -0.9 | 0.1 | 0.0
O=[N+]([O-])c1cccc(-c2csc(N/N=C/c3cccc(O)c3)n2)c1 | 0.4 | 73.5* | 3.4 | -1.0 | -0.4 | 1.1
Cc1cccc(CCNc2nc3ccc(C)cc3n3cnnc23)c1 | 0.1 | 15.7 | 1.1 | -1.9 | -0.5 | 5.0*
c1ccc(C2CCC(N3CCNCC3)CC2)cc1 (configuration not stated) | 0.7 | 6.6 | 2.1 | -1.0 | 0.8 | 1.3
O=C(Nc1ccc(F)c(Cl)c1)c1ccc2sc([C@@H]3O[C@H](CO)[C@H](O)[C@H](O)[C@H]3O)nc2c1 | 1.3 | . | 1.9 | -0.3 | 1.3 | .
CCOc1ccc(OCCNC(=O)C(NC(=O)c2c(F)cccc2F)C(C)C)cc1 (configuration not stated) | -1.1 | 5.1 | -1.7 | -0.6 | -0.6 | -0.2
CSc1ncccc1C(=O)Nc1cc(Cl)ccc1N1CCOCC1 | -1.3 | 4.8 | -2.7 | -1.5 | -0.8 | 0.5
Cc1ccccc1NC(=O)NC1(C(=O)N2CCC(O)CC2)CCCCC1 | 0.2 | 1.1 | -1.2 | -1.4 | -0.3 | 0.9
N=c1cc(C2(O)CCCCC2)n2c(nc3ccccc32)s1 | 3.4 | -5.9 | 10.7* | 0.3 | 3.6* | 1.5
CCN(c1ccccc1)S(=O)(=O)c1ccc(N2CCN(c3ccc(O)cc3)CC2)nc1 | -3.0 | -0.7 | -5.0 | -1.0 | -2.8 | -1.1
N#Cc1cc2cc3c(cc2nc1SCC(=O)N1CCOCC1)OCO3 | 3.5 | 27.1 | 6.5 | -0.6 | 1.0 | 6.6*
COC(=O)CNc1c(-c2ccccc2)nc2ccc(Br)cn12 | 1.5 | 5.0 | 8.4 | 0.1 | 2.2 | -0.7
Cc1cc(C)c2c(=O)n3c(nc2c1)C(CC(C)C)NC(=O)c1cccnc1-3 (configuration not stated) | 0.3 | . | 0.2 | -0.9 | -1.3 | -1.4
CCN(CC(=O)NCc1ccncc1)S(=O)(=O)c1cc(Cl)ccc1Cl | -2.8 | 9.1 | 3.2 | -1.1 | 0.0 | 4.2*
Cc1ccccc1C(=O)NC=C1C(=O)OC(C)(C)OC1=O | 1.2 | -1.9 | 0.2 | -0.8 | -0.4 | 4.2*
CCOC(=O)c1nnc(-c2ccc(C)cc2)nc1N1CCSCC1 | -1.9 | 56.6* | 0.2 | -1.5 | -0.2 | -2.0
SMILES | hcDAF12 agonist | AHR activator | hgDAF12 agonist | ssDAF12 agonist | DAX1 inh-1 | DAX1 inh-2
O=C(O)c1cc(-c2cccc3ccccc23)nc2ccccc12 | 4.6 | 6.3 | -0.2 | -0.6 | -0.1 | 0.0
O=S(=O)(c1c(Cl)sc(Cl)c1Br)N1CCCC1 | -0.8 | -1.7 | -1.0 | 1.5* | -0.3 | 0.1
Cc1c(-c2cc(C(=O)O)no2)cnn1C | 2.1 | 18.8 | 0.0 | -2.0 | -0.1 | -0.4
O=C(Nc1nccs1)c1cc(N2CCOCC2)nc2ccccc12 | 2.7 | 76.1* | -0.8 | -0.2 | -0.8 | -0.2
CCN(CC)S(=O)(=O)c1ccc(C(=O)Nc2cc3oc4ccccc4c3cc2OC)cc1 | -2.1 | 51.4* | 1.1 | -1.3 | -0.4 | 0.5
CCOC(=O)C(NC(=O)c1ccccc1)(OCc1ccc(F)cc1)C(F)(F)F (configuration not stated) | 1.6 | 0.3 | 11.8* | -0.2 | -0.5 | 0.6
C=CCOC(=O)C1=C(C)OC(N)=C(C#N)C1c1ccco1 (configuration not stated) | -0.6 | 13.2 | -1.3 | -1.1 | -0.3 | 8.4*
CC1(C(=O)NCc2cccc3ccccc23)CCN1Cc1ccccc1OC(F)F (configuration not stated) | -3.1 | . | -2.3 | -1.8 | -1.5 | .
COc1ccc(OC)c(NC(=O)Nc2cc(NC(=O)Nc3cc(OC)ccc3OC)c(C)nc2C)c1 | -0.4 | 31.8 | -0.1 | -1.1 | 0.3 | 0.1
CCOC(=O)c1cnc(SC)nc1Oc1cccc(NC(=O)c2cccc(Cl)c2Cl)c1 | 1.4 | 0.0 | -1.5 | -1.1 | 0.7 | 1.1
Cc1ccc(Nc2ncnc(-n3cccc3)n2)cc1Cl | 5.5 | 57.9* | 7.1 | 0.5 | 1.6 | 1.5
Fc1ccc(-c2nc3ccc(Cl)cn3c2Cc2cccc(F)c2)cc1 | 0.7 | . | 2.0 | -1.0 | 1.4 | .
CCOc1ccc(-n2c(=O)c3c4c(sc3n(CC(=O)NCC3CCCO3)c2=O)CCCC4)cc1 (configuration not stated) | -0.8 | -3.9 | 3.8 | -1.8 | -0.2 | -1.5
FC(F)(F)c1nnc2ccc(NCc3ccccc3)nn12 | -0.8 | 0.2 | -1.3 | -0.9 | 0.2 | -1.0
CC1=NN(c2ccccc2)C(=O)C1C(=O)c1ccccc1 (configuration not stated) | -0.6 | 3.3 | -2.4 | -0.6 | 0.6 | 0.7
Cn1c(-c2ccccc2)c(/C=N/NC(=O)c2cccnc2)c2ccccc21 | -0.3 | 59.1* | 6.3 | -0.8 | 2.0 | 2.6
O=C(/C=C/c1ccco1)Nc1nc(-c2ccccn2)cs1 | 3.5 | 21.3 | 3.8 | -0.5 | 0.1 | 1.5
O=C(Nc1nnc(S(=O)(=O)Cc2ccc(F)cc2)s1)c1ccccc1F | -2.6 | 1.3 | -0.6 | 1.3* | -0.1 | -0.8
COc1ccc(N2CCCN(CC(=O)Nc3ccccc3C)CC2)cc1 | -2.6 | . | 2.8 | -0.4 | -0.3 | .
COCc1cc(=O)n2[nH]c(C)c(-c3ccc(Cl)cc3)c2n1 | 0.2 | . | 12.9* | -0.9 | -1.6 | 0.5
Cc1c(N/C=C/C(=O)c2cccs2)c(=O)n(-c2ccccc2)n1C | 0.3 | 2.9 | 1.9 | -1.3 | 0.1 | 3.4
CC(C)[C@H]1COCCS(=O)(=O)N1Cc1ccccc1-c1ccccc1 | -1.7 | . | 1.1 | -1.0 | -1.4 | -0.4
COc1ccc(N(CC(=O)Nc2cc([N+](=O)[O-])ccc2C)S(C)(=O)=O)cc1OC | -0.3 | 3.7 | -0.3 | 1.3* | -0.8 | -0.4
O=[N+]([O-])c1ccc(COc2ccc(-c3[nH]ncc3-c3ccccc3)c(O)c2)cc1 | 1.3 | 57.2* | 2.4 | -1.1 | 0.2 | -1.0
